# From PubChem BioAssay
# RN4220 kill: growth inhibition of S. aureus RN4220, primary screen, OD600. inhibition, % (test concentration not listed). 0.33% of 330,000 active. AID 1259311, 2017. 16 h; in the data active means inhibition above about 85%;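 further: plate controls were untreated cells for no effect and reference antibiotic for full effect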
# SSB-PriA inh: inhibitors of Klebsiella pneumoniae PriA binding to SSB C-terminal tail, primary screen, biochemical, AlphaScreen; inhibition, % at 33 µM; AlphaScreen SSBct-PriA binding, biotinylated peptide; 0.6% of 430,000 active; PriA–SSB C-terminal tail interaction (Klebsiella pneumoniae); AID 1272365, 2023; in the data active means inhibition mostly above about 37%, no sharp cut-off; inactive means mostly below about 20%;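 further: plate controls were negative control peptide for no effect and reference peptide for full effect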
# ugtP null kill: growth inhibition of ugtP-null S. aureus, primary screen, RN4220 ugtP deletion, OD600; 16 h; growth inhibition, % (concentration not given with the values); 0.54% of 330,000 active; in the data active means growth inhibition above about 68%;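 further: plate controls were untreated wells for no effect and antibiotic for full effect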
# CCHFV vOTU inh: CCHFV vOTU protease inhibitors, primary screen, biochemical, Pep-AMC substrate, fluorescence; 0.55% of 370,000 active; inhibition, % at 11.5 µM; in the data active means inhibition above about 30%; further: 0% = vehicle wells with enzyme and 100% = no enzyme wells
# Mtb hypoxia rep: PubChem AID 1159583; M. tuberculosis hypoxia-regulated fluorescent reporter, fluorescence; fluorescence inhibition, % (concentration not given with the values); 0.1% of 300,000 active; in the data active means fluorescence inhibition mostly above about 23%, no sharp cut-off; inactive means mostly below about 17%
# * hit, by the source's call; x = not tested or not shown. Rows were chosen to be rich in hits. Some 1.4% of all compounds tested hit in one or more screens of this group.
SMILES,RN4220 kill,SSB-PriA inh,ugtP null kill,CCHFV vOTU inh,Mtb hypoxia rep
O=C(COc1ccc(F)cc1)Nc1nnc(S(=O)(=O)N2CCCC2)s1,2.2,-24.6,-14.0,-3.4,-6.1
COc1ccc(C(=O)/C=C2\Sc3ccccc3N2C)cc1,7.4,-15.8,7.1,7.3,3.7
CC1=CC(=NNc2ccccc2[N+](=O)[O-])CC(C)(C)C1,5.9,116.7*,52.5,x,12.6
O=C(/C=C/c1cccs1)Nc1nc(-c2ccccn2)cs1,x,66.0*,x,x,x
O=[N+]([O-])c1ccc(-c2nc(Nc3cccc(O)c3)c3ccccc3n2)cc1,84.9*,-15.3,82.7*,14.2,10.8
CC1CN(Cc2ccc(C(=O)Nc3nc(-c4ccccn4)cs3)cc2)CC(C)O1 (centres undefined),x,114.5*,x,x,x
COc1cccc(C=NNc2ncc(C(F)(F)F)cc2Cl)c1O,100.2*,4.6,99.0*,x,x
O=C(COc1ccc(F)cc1)NCCN1CCO[C@H](c2ccccc2)C1,x,-17.0,x,x,x
Cc1noc(-c2ccsc2NC(=O)Cn2cnc3c2c(=O)n(C)c(=O)n3C)n1,x,-18.0,x,x,x
O=C(CCC(=O)Nc1ccc(Cl)cc1Cl)NN=Cc1ccc([N+](=O)[O-])o1,96.0*,-5.2,100.0*,x,x
Nn1cnnc1NN=Cc1ccc(Cl)c([N+](=O)[O-])c1,0.0,-6.0,7.2,x,-1.4
c1ccc(-c2nc(N3CCCC3)c3ccccc3n2)nc1,x,54.2,x,x,x
O=C(COc1ccccc1)Nc1nnc(S(=O)(=O)N2CCCCC2)s1,3.4,-14.9,-1.1,3.7,-10.6
CC(N=Cc1cc([N+](=O)[O-])ccc1O)c1ccccc1 (centres undefined),85.5*,-13.4,67.0,26.3,13.9
CCN1CCCc2cc(CCNC(=O)C(=O)NCCOC)ccc21,x,68.0*,x,x,x
CCOc1ccc(S(=O)(=O)N2Cc3cncnc3C2)cc1F,x,-19.0,x,x,x
CC1CC(C)CN(c2nccn3c(=O)n(CC(=O)NCc4ccc(F)cc4)nc23)C1 (centres undefined),x,-14.0,x,x,x
CC(C)c1ccc(C(C)NCCS(=O)(=O)c2ccc(Br)cc2)cc1 (centres undefined),3.8,-29.4,-0.1,34.9*,3.3
CCOC(=O)COc1ccc2ccccc2c1/C=C/[N+](=O)[O-],80.5,0.5,86.8*,-0.1,9.5
O=C(COC(=O)c1ccccc1NCCO)NCC1CCCCC1,3.5,-5.9,1.8,-91.8,31.0*
CCOC(=O)c1c(CSC(=N)N)n(C)c2cc(Br)c(OC(C)=O)cc12,2.8,2.5,8.3,11.8,15.2
O=C(CSc1ncnc2sc3c(c12)CCCC3)Nc1cc(C(F)(F)F)ccc1Cl,x,-5.0,x,x,x
Cc1ccc(C)c2sc(N(CCCn3ccnc3)C(=O)c3ccco3)nc12,x,-20.0,x,x,x
CCCCCCN1C[C@H](n2cc(COC(=O)c3ccccc3)nn2)[C@@H](O)C[C@@H]1c1ccc(OC)cc1,x,x,x,9.7,x
COc1ccc(S(=O)(=O)Nc2ccc(C(=O)Nc3nc(-c4ccccn4)cs3)cc2)cc1,x,95.0*,x,x,x
SMILES,RN4220 kill,SSB-PriA inh,ugtP null kill,CCHFV vOTU inh,Mtb hypoxia rep
CC1(C)CC(=O)C=C(C=Cc2ccccc2)C1,1.1,x,-14.3,x,7.8
CCS(=O)(=O)c1nc2ccccc2n1CC(=O)N1CCCCC1,1.5,2.2,0.2,4.2,x
CCOC(=O)c1csc(NC(=O)C2c3ccccc3Oc3ccccc32)n1,x,-5.0,x,x,x
COc1ccc(C(=O)NNC(=S)NC(=O)c2cc(-c3ccccc3)nc3ccccc23)cc1,84.5,-3.4,22.3,15.8,-3.7
Clc1ccc(OCCn2cnc(Cl)c2Cl)cc1,4.4,43.0*,-9.1,10.2,-1.3
O=C(NCC1CCCO1)c1cccc2c1C(=O)c1ccc(Cl)cc1S2(=O)=O (centres undefined),-2.2,x,-9.4,x,-4.7
COc1ccc(/C=C/C(=O)OCC(=O)NC2CCS(=O)(=O)C2)cc1 (centres undefined),5.1,-2.7,9.7,-1.5,7.8
NC(N)=NN=Cc1ccc(OCc2ccccc2Cl)cc1,100.3*,19.2,100.8*,x,10.9
COc1ccc(CN(C)C(=O)COC(=O)c2cc([N+](=O)[O-])ccc2N2CCCC2)c(OC)c1OC,3.7,13.7,4.7,5.2,21.8*
O=C(NCCn1cnc2ccsc2c1=O)c1cc(C2CC2)on1,x,38.0*,x,x,x
O=C(Nc1cnc(N2CCN(c3ccccn3)CC2)nc1)c1c(F)cccc1Cl,x,-3.0,x,x,x
Cc1oc2ccc(NS(=O)(=O)c3cccc4cccnc34)cc2c1C(=O)OCc1ccccc1,x,3.0,x,x,x
Cc1ccc2nc(-c3ccc(NC(=O)c4cccn(OCc5ccc(F)cc5)c4=O)cc3)sc2c1,x,-4.0,x,x,x
CN(CCO)c1ccc(C=NNc2ccc([N+](=O)[O-])cc2S(=O)(=O)Nc2ccccc2C(=O)O)cc1,-3.7,40.5*,12.0,19.1,16.9
O=C(NN=Cc1cc(Cl)ccc1O)c1ccncc1,10.0,67.1*,-1.9,x,8.2
CC(=O)OC1CCC2(C=NO)C(=CCC3C4CCC(=O)C4(C)CCC32)C1 (centres undefined),5.5,-19.9,5.5,x,4.2
COc1cc(C=CC(=O)c2ccc([N+](=O)[O-])o2)ccc1O,68.3,x,99.1*,x,x
Clc1ccc(COC(Cn2ccnc2)c2ccc(Cl)cc2Cl)cc1 (centres undefined),x,15.4,x,12.5,x
CCOc1ccc(NS(=O)(=O)c2cc(NC(=O)c3ccc(C)cc3)ccc2Cl)cc1,2.4,-7.1,85.0*,10.6,5.7
COC(=O)c1ccc(NC(=O)CSc2nnc(NC(=O)NC(C)(C)C)s2)cc1,x,2.0,x,x,x
CC(=NOC(=O)C1CC1c1ccccc1)c1ccccc1 (centres undefined),0.5,-56.4,24.8,x,3.5
COc1ccccc1NC(=S)NCCc1c[nH]c2ccccc12,-2.1,45.2*,-5.7,4.0,x
Cc1ccc(Cl)cc1S(=O)(=O)NCCc1ccc2c(c1)CCCN2C,x,59.0*,x,x,x
CCCCc1ccc(C(=O)O)nc1,11.5,87.0*,-5.7,-3.1,-5.4
O=C(NN=Cc1cc(O)ccc1Br)c1cccnc1,x,45.6*,x,x,x
SMILES,RN4220 kill,SSB-PriA inh,ugtP null kill,CCHFV vOTU inh,Mtb hypoxia rep
CC1=NN(c2ccc(C)cc2)C(=O)/C1=C\C=C\c1ccccc1,4.1,-0.7,0.8,-1.9,8.1
CCCCC(NC(=O)Cc1c(C)c2cc3c(-c4ccccc4)coc3c(C)c2oc1=O)C(=O)O (centres undefined),98.5*,-4.2,99.5*,24.7,-3.8
O=[N+]([O-])c1cccc(/C=N/N2CCN(c3ccccn3)CC2)c1,x,x,x,-17.6,x
CCCCCc1cc(=O)oc2c(C(CCN3CCCC(C)C3)c3ccc(N(C)C)cc3)c(OC)cc(OC)c12 (centres undefined),3.5,90.1*,-1.7,x,x
COC1C(OC(N)=O)C(O)C(Oc2ccc3c(O)c(NC(=O)c4ccc(O)c(CC=C(C)C)c4)c(=O)oc3c2C)OC1(C)C (centres undefined),99.7*,x,98.8*,x,x
Cc1ccc(C)c(OCC(=O)Nc2cccc(S(=O)(=O)NC3=NCCCCC3)c2)c1,1.7,49.2*,3.8,-1.9,4.4
O=S(=O)(c1ccc(Cl)cc1)N1CCC(c2nc(-c3ccc(F)cc3)no2)CC1,x,-1.0,x,x,x
O=C(CSc1nnc(-c2cccc(Cl)c2)n1Cc1ccco1)c1ccc(F)cc1,x,x,x,0.0,x
O=C(Nc1cccnc1)Nc1cc(Cl)cc(Cl)c1,100.4*,-15.9,98.8*,-7.2,-5.2
